High-throughput results from PubChem BioAssay.
A selection: hits, their analogues and other compounds. The true share with any hit is near 2%.
VLA-4 inh: inhibition in a human VLA-4 binding assay; actives 0.2% (n = 330,000); inhibition, % (about 7 µM as worked out from the volumes in the protocol); VLA-4 expressing cells, ligand binding flow cytometry; AID 2557; P13612; in the data active = inhibition above about 50%
PG9 Ab binder: binds the HIV-1 gp120 antibody PG9; actives 0.43% (n = 360,000); AID 624416; inhibition, % at 6.7 µM; TR-FRET gp120-PG9 antibody binding; in the data active = inhibition above about 8.5%
NR1D1 modulator: modulators of human Rev-erb alpha DNA binding; actives 0.79% (n = 370,000); P20393; activity, % at 10 µM; Rev-erbα–FITC-DNA binding, fluorescence polarization, 90 min;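 active = activity above about 14%, limit read from the data; passing the limit was not always enough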;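 also: 0% = DMSO wells with 35 nM protein and 100% = DMSO wells with 750 nM protein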
Target sequence (P20393 whole entry, looked up): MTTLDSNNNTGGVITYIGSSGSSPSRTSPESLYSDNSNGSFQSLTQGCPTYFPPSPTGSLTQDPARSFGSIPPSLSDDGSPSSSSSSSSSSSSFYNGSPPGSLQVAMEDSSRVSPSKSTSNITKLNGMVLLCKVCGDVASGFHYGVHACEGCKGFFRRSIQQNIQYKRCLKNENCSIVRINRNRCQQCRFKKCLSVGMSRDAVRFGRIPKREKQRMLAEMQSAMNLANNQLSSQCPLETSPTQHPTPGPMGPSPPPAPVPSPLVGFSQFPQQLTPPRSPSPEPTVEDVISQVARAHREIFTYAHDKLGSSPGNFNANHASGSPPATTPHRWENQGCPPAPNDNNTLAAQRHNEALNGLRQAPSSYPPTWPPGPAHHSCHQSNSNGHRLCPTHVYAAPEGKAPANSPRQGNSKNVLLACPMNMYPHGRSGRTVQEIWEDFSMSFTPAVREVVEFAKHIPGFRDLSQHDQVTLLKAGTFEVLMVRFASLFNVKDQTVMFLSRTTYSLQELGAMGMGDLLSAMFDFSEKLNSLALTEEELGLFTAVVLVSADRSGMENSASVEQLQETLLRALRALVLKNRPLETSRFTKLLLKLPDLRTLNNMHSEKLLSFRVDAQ
Exocytosis inh: blocks lytic granule exocytosis; inhibition, % at 10 µM; actives 0.66% (n = 360,000); TALL-104 LAMP-1 surface exposure, flow cytometry; cells stimulated with thapsigargin and PMA;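 active = inhibition above about 55%, limit read from the data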
ABCB6 inh MLPCN: human ABCB6 transporter inhibition. Q9NP58. K562-ABCB6 porphyrin accumulation, flow cytometry, 1 h; stronger effect = lower value. fluorescence ratio to DMSO, % at 10 µM. actives 0.19% (n = 360,000). AID 602162;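 active = fluorescence ratio to DMSO below 75%, the collection mean minus 3 SD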;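 also: signal is porphyrin accumulated inside mitochondria; 100% equals median channel fluorescence of DMSO control wells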
Active calls of the source: *; ! = not confirmed by another sample.

For CCOc1ccc(-c2csc(NNC3=NCCCCC3)n2)cc1 the results were VLA-4 inh 19.9, PG9 Ab binder -5.8, NR1D1 modulator -2.5, Exocytosis inh 55.9* and ABCB6 inh MLPCN 100.0.
Screening O=C(CSc1nc(-c2ccco2)cc(C(F)(F)F)n1)Nc1ccc2c(c1)CCC2 returned VLA-4 inh -1.6, PG9 Ab binder -3.1, NR1D1 modulator 0.0, Exocytosis inh 1.4 and ABCB6 inh MLPCN 100.0.
For CC1(C)Nc2cccc3cccc(c23)N1 the results were PG9 Ab binder -7.8, NR1D1 modulator 5.8, Exocytosis inh 62.8* and ABCB6 inh MLPCN 96.0.
CN(C)CCNc1ccc2nnn3c4ccc(O)cc4c(=O)c1c23 was read as PG9 Ab binder -2.1, NR1D1 modulator -38.9, Exocytosis inh 2.9 and ABCB6 inh MLPCN 130.0.
`Cc1ccc(CNC(=O)c2cccc3c2C(=O)c2ccc(N4CCOCC4)cc2S3(=O)=O)cc1` gave VLA-4 inh 2.2, PG9 Ab binder -0.3, NR1D1 modulator -3.9, Exocytosis inh 5.0 and ABCB6 inh MLPCN 100.0.
`O=C1/C(=C\c2ccccc2)CN(C(=O)CCN2CCCCC2)C/C1=C/c1ccccc1` gave PG9 Ab binder 0.5, NR1D1 modulator 1.1, Exocytosis inh 83.2* and ABCB6 inh MLPCN 105.0.
`CCOC(=O)CS(=O)(=O)c1nc(-c2ccc(F)cc2)cc(C(F)(F)F)n1` gave VLA-4 inh 19.3, Exocytosis inh 95.8* and ABCB6 inh MLPCN 84.0.
`CCCCc1c(-c2ccccc2OC)ncn1C(C)c1ccccc1` (stereo not drawn) gave PG9 Ab binder 0.1 and NR1D1 modulator -5.3.
Screening C[C@H]1C2CC(OC(=O)Nc3ccc4c(c3)OCO4)C(C2)[C@H]2CCCCN21 (stereo partly drawn) returned NR1D1 modulator 1.6.
For Cc1cc(CNC(=O)Cn2nc(C)c([N+](=O)[O-])c2C)c2ccccc2n1 the results were VLA-4 inh 21.0, PG9 Ab binder 1.4, NR1D1 modulator 0.3, Exocytosis inh 57.6* and ABCB6 inh MLPCN 106.0.
CCN1/C(=N\N)c2cccc3cccc1c23 was read as VLA-4 inh inactive, PG9 Ab binder -0.3, NR1D1 modulator 3.7, Exocytosis inh 95.3* and ABCB6 inh MLPCN 508.0.
O=C(COc1ccc(F)c(Cl)c1)N[C@H]1CCCN(CC2CC2)C1 was read as NR1D1 modulator -7.5.
O=C(CCCCn1c(=O)[nH]c2ccccc2c1=O)N1CCN(c2cccc(C(F)(F)F)c2)CC1 was read as VLA-4 inh -7.7, PG9 Ab binder -0.4, NR1D1 modulator -0.5, Exocytosis inh 12.9 and ABCB6 inh MLPCN 92.0.
Screening Cc1ccc2cc(/C=C/C(=O)c3ccco3)c(Cl)nc2c1 returned VLA-4 inh 5.8, PG9 Ab binder -0.2, NR1D1 modulator 3.3, Exocytosis inh 94.9* and ABCB6 inh MLPCN 92.0.
`O/C(=C\c1nc2ccccc2[nH]1)c1cccs1` gave VLA-4 inh 0.1, PG9 Ab binder -0.4, NR1D1 modulator 4.5, Exocytosis inh 0.4 and ABCB6 inh MLPCN 110.0.
Screening COc1ccccc1NC(=O)OCCCN1CCC2(CCC(C)CC2)C1=O (stereo not drawn) returned NR1D1 modulator -3.2.
Screening COC(=O)[C@H](C(C)C)N1Cc2nnn(CC3CCCCC3)c2-c2ccccc2S1(=O)=O returned NR1D1 modulator 0.5.
NNC(=O)c1ccccc1OCCOc1ccccc1 was read as VLA-4 inh -11.5, PG9 Ab binder -1.2, NR1D1 modulator 0.8, Exocytosis inh 59.4* and ABCB6 inh MLPCN 90.0.
`O=c1c(Br)ccc(Br)cc1Br` gave PG9 Ab binder -0.2, NR1D1 modulator 1.5, Exocytosis inh 45.6 and ABCB6 inh MLPCN 19.0*.
CCCCN1C(=O)/C(=C/C=C2\N(C)c3ccccc3C2(C)C)SC1=S was read as VLA-4 inh inactive.
Screening CCN1C(=O)/C(=C/c2ccc(C)o2)N(C)C1=S returned VLA-4 inh inactive, PG9 Ab binder -2.3, NR1D1 modulator 7.5, Exocytosis inh 58.0* and ABCB6 inh MLPCN 101.0.
Screening COCC(C)NC(=O)CCS(=O)(=O)c1nc(-c2ccc(OC)cc2)cc(C(F)(F)F)n1 (stereo not drawn) returned VLA-4 inh 6.4, PG9 Ab binder -0.8, NR1D1 modulator -5.6, Exocytosis inh 77.5* and ABCB6 inh MLPCN 119.0.
For CCOC(=O)[C@@]12CCCC3=C1N(CCC3)C(=O)[C@H]2CC(=O)NCc1ccccc1 the results were NR1D1 modulator -0.6.
`O=[N+]([O-])c1ccc(S(=O)(=O)c2cccc(C(F)(F)F)c2)nc1` gave VLA-4 inh 24.7, Exocytosis inh 59.7* and ABCB6 inh MLPCN 100.0.
For C[C@H](O)[C@@H]1CN2CCc3c([nH]c4ccccc34)[C@@H]2C[C@@H]1N(C)C(=O)Nc1cccc2ccccc12 the results were PG9 Ab binder -3.8, NR1D1 modulator -3.8, Exocytosis inh 74.4* and ABCB6 inh MLPCN 101.0.
`Cc1sc2c3ccsc3ccc2[n+]1C` gave VLA-4 inh -1.8, PG9 Ab binder -1.8, NR1D1 modulator 0.2, Exocytosis inh 55.6* and ABCB6 inh MLPCN 102.0.
For O=C(COc1ccc(Br)cc1CO)N1CCCc2ccccc21 the results were VLA-4 inh 3.0, PG9 Ab binder 1.7, NR1D1 modulator -0.5, Exocytosis inh -0.5 and ABCB6 inh MLPCN 98.0.
`Clc1ccc(-n2ncc3c(N4CCCCCC4)ncnc32)cc1` gave VLA-4 inh 31.8, PG9 Ab binder 1.0, NR1D1 modulator -5.2, Exocytosis inh 0.8 and ABCB6 inh MLPCN 94.0.
CCC(C)Sc1cccc(-c2nc3cc(C)ccn3c2NC2CCCCC2)c1 (stereo not drawn) was read as VLA-4 inh -3.3, PG9 Ab binder 1.9, NR1D1 modulator 0.4, Exocytosis inh 56.6*! and ABCB6 inh MLPCN 107.0.
Screening CN(C(=O)COc1ccccc1C(=O)NCCOc1ccccc1)c1ccccc1 returned VLA-4 inh 1.4, PG9 Ab binder -0.5, NR1D1 modulator -1.5, Exocytosis inh 67.0* and ABCB6 inh MLPCN 86.0.
`O=C(CSc1nc(-c2ccc(Cl)cc2)cs1)Nc1cccc([N+](=O)[O-])c1` gave VLA-4 inh 3.4, PG9 Ab binder -0.9, NR1D1 modulator 7.4, Exocytosis inh 64.8* and ABCB6 inh MLPCN 99.0.
CC(C)COC(=O)NCC12C=CC(O1)C1C(=O)N(c3ccc(Cl)cc3)C(=O)C12 (stereo not drawn) was read as VLA-4 inh 27.8, PG9 Ab binder -2.4, NR1D1 modulator 9.2, Exocytosis inh 90.9* and ABCB6 inh MLPCN 104.0.
For COc1ccc(S[C@]2(C(=O)N3CCN(c4ncccn4)CC3)CC(=O)N(C(=O)CCc3ccccc3)[C@@H]2c2ccc(OC)cc2)cc1 the results were NR1D1 modulator 3.6.
COC(=O)c1ccc(CSc2nc3scc(-c4cccs4)c3c(=O)[nH]2)o1 was read as VLA-4 inh 15.4, PG9 Ab binder -2.2, NR1D1 modulator -6.6, Exocytosis inh -0.2 and ABCB6 inh MLPCN 59.0*.
For CCOC(=O)c1c(-c2ccc(C)o2)csc1NC(=O)CSc1nncs1 the results were VLA-4 inh -4.0, PG9 Ab binder -2.0, NR1D1 modulator -2.6, Exocytosis inh 89.6* and ABCB6 inh MLPCN 102.0.
Screening CCOC(=O)N1CCN(C(=O)C[C@@H]2C(=O)N(Cc3ccc(OC)cc3)/C3=C/CCCCC[C@@]32C(=O)OCC)CC1 returned NR1D1 modulator 7.3.
